We go through seven compounds from PubChem BioAssay (EPA / NIEHS).

Read-out in experiment [1]: Matrix Metallopeptidase 9 (MMP9), MMP9 (gene 4318)
Briefly: BSK_BE3C_MMP9: BioMAP Diversity Plus: BE3C Assay for Matrix Metallopeptidase 9 (MMP9) Biomarker Activity (AID 2284283). The note with it: primary human bronchial epithelial cells. The gist of the method: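 Human primary bronchial epithelial cells exposed 24 h to compound. MMP9 quantified by ELISA. SRB total-protein staining of parallel cultures assesses cytotoxicity. Positive-direction fit relative to DMSO.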

Read-out in experiment [2]: Plasminogen activator inhibitor-1 (PAI1), SERPINE1 (gene 5054)
Briefly: BSK_CASM3C_PAI1: BioMAP Diversity Plus: CASM3C Assay for Plasminogen activator inhibitor-1 (PAI1) Biomarker Activity (AID 2284284).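 Also: PAI-1 protein level measured by ELISA 24 h after dosing.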 As to conditions: primary human coronary artery smooth muscle cells.

Read-out in experiment [3]: Monocyte Chemoattractant Protein-1 (MCP1), CCL2 (gene 6347)
As to the kind of experiment: BSK_hDFCGF_MCP1: BioMAP Diversity Plus: hDFCGF Assay for Monocyte Chemoattractant Protein-1 (MCP1) Biomarker Activity (AID 2284285). As to conditions: primary human foreskin fibroblasts. The gist of the method:
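Human foreskin fibroblasts (hDFCGF system) were exposed to compound and secreted MCP-1 was measured by ELISA after 24 hours. Activity was fitted relative to DMSO. Cytotoxicity was checked by SRB total-protein staining in parallel cultures.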

Read-out in experiment [4]: Vascular cell adhesion molecule 1 (VCAM1), VCAM1 (gene 7412)
As to the kind of experiment: BSK_IMphg_VCAM1: BioMAP Diversity Plus: IMphg Assay for Vascular cell adhesion molecule 1 (VCAM1) Biomarker Activity (AID 2284286). The note with it: primary human endothelial cells with macrophages. Summed up: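 Human venular endothelial cells co-cultured with macrophages; VCAM-1 quantified by ELISA 24 h after dosing, fitted in the positive direction against DMSO. Cytotoxicity was checked in parallel cultures by SRB total-protein staining (0.1% SRB after 10% TCA fixation, 560 nm).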

Read-out in experiment [5]: Intercellular Adhesion Molecule 1 (ICAM1), ICAM1 (gene 3383)
As to the kind of experiment: BSK_hDFCGF_ICAM1: BioMAP Diversity Plus: hDFCGF Assay for Intercellular Adhesion Molecule 1 (ICAM1) Biomarker Activity (AID 2284287). The note with it: primary human foreskin fibroblasts. Summed up: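 Primary human foreskin fibroblasts (hDFCGF system) dosed with chemical; ICAM-1 quantified by ELISA at 24 h relative to DMSO. Parallel SRB total-protein staining to assess overt cytotoxicity.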

Read-out in the next experiment: CD40, CD40 (gene 958)
Briefly: BSK_IMphg_CD40: BioMAP Diversity Plus: IMphg Assay for CD40 Biomarker Activity (AID 2284288). The note with it: primary human endothelial cells with macrophages. Summed up: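 Venular endothelial cells co-cultured with macrophages (human primary), CD40 measured by ELISA 24 h after dosing. Positive-direction fit vs DMSO baseline; cytotoxicity tracked by SRB total-protein staining in parallel cultures.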

Read-out in experiment [6]: TIMP metallopeptidase inhibitor 2 (TIMP2), TIMP2 (gene 7077)
As to the kind of experiment: BSK_hDFCGF_TIMP2: BioMAP Diversity Plus: hDFCGF Assay for TIMP metallopeptidase inhibitor 2 (TIMP2) Biomarker Activity (AID 2284289). The note with it: primary human foreskin fibroblasts. The gist of the method: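 Primary human foreskin fibroblasts in the hDFCGF system, dosed for 24 h; TIMP-2 level measured by ELISA, fitted in the positive direction against DMSO; cytotoxicity checked in parallel by sulforhodamine B total protein staining.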

Read-out in experiment [7]: Interleukin-1 alpha (IL1a), IL1A (gene 3552)
As to the kind of experiment: BSK_IMphg_IL1a: BioMAP Diversity Plus: IMphg Assay for Interleukin-1 alpha (IL1a) Biomarker Activity (AID 2284290). As to conditions: primary human endothelial cells with macrophages. Summed up:
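Human venular endothelial cells co-cultured with macrophages, IMphg system. IL-1α is measured by ELISA 24 h after dosing and fitted in the positive direction against DMSO. Cytotoxicity is assessed by SRB staining of parallel cultures.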

Read-out in experiment [8]: E-selectin (Homo sapiens) (UniProt P16581)
As to the kind of experiment: BSK_IMphg_ESelectin: BioMAP Diversity Plus: IMphg Assay for Eselectin Biomarker Activity (AID 2284291). The note with it: primary human endothelial cells with macrophages. Summed up: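 Human venular endothelial cell–macrophage co-culture, E-selectin measured by ELISA 24 h after chemical dosing. Signal fitted in the positive direction against DMSO as negative control and baseline.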

A short description of experiment [9]: BSK_IMphg_SRB: Viability Assessment in the BioMAP Diversity Plus: IMphg Assay (AID 2284292).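 Also: measured one day after compound addition.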 The note with it: primary human endothelial cells with macrophages. The gist of the method: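 Human venular endothelial cells with macrophages, 24 h after chemical dosing; total protein by 0.1% SRB staining after 10% TCA fixation, read at 560 nm. Positive-direction fitting versus DMSO baseline.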

Read-out in experiment [10]: Macrophage colony-stimulating factor (MCSF), CSF1 (gene 1435)
Briefly: BSK_IMphg_MCSF: BioMAP Diversity Plus: IMphg Assay for Macrophage colony-stimulating factor (MCSF) Biomarker Activity (AID 2284293). The note with it: primary human endothelial cells with macrophages. The gist of the method:
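Co-culture of human venular endothelial cells and macrophages, 24 hours of chemical exposure. M-CSF quantified by ELISA, with parallel SRB total-protein staining for cytotoxicity; activity fitted relative to DMSO.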

Read-out in experiment [11]: Interleukin-10 (IL10), IL10 (gene 3586)
Briefly: BSK_IMphg_IL10: BioMAP Diversity Plus: IMphg Assay for Interleukin-10 (IL10) Biomarker Activity (AID 2284294). As to conditions: primary human endothelial cells with macrophages. The gist of the method:
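Human venular endothelial cells cocultured with macrophages, dosed 24 h; IL-10 measured by ELISA, activity relative to DMSO. Cytotoxicity assessed in parallel cultures by sulforhodamine B total-protein staining.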

Experiment [12] is described as follows: BSK_IMphg_SRB.Mphg: Macrophage Viability Assessment in the BioMAP Diversity Plus: IMphg Assay (AID 2284295). As to conditions: primary human endothelial cells with macrophages. The gist of the method: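 Venular endothelial cells co-cultured with macrophages, read 24 h after dosing. Total protein measured by 0.1% SRB staining after 10% TCA fixation, absorbance at 560 nm. Fitted in positive direction against DMSO baseline.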

Read-out in experiment [13]: Thrombomodulin, THBD (gene 7056)
As to the kind of experiment: BSK_LPS_Thrombomodulin: BioMAP Diversity Plus: LPS Assay for Thrombomodulin Biomarker Activity (AID 2284296). As to conditions: primary human HUVEC with PBMC. The gist of the method: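 Human umbilical vein endothelial cells co-cultured with PBMC and stimulated with LPS; cell-surface thrombomodulin measured by ELISA 24 hours after compound. Gain or loss versus DMSO; cytotoxicity checked by SRB staining in parallel cultures.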

“And” between values parts separate entries of the source, which are not always exact repeats. Identical values can stand only once. A structure can be active in one record and inactive in another. The source made the active and inactive calls. The calls were made as follows: active = hit-call score of the fitted dose curve at least 0.9, where 1 is the maximum; inactive = score below 0.9.

For orientation: AC50 means the concentration giving half of the maximal activity seen.

Chain of E-selectin (Homo sapiens) (P16581 whole entry, looked up): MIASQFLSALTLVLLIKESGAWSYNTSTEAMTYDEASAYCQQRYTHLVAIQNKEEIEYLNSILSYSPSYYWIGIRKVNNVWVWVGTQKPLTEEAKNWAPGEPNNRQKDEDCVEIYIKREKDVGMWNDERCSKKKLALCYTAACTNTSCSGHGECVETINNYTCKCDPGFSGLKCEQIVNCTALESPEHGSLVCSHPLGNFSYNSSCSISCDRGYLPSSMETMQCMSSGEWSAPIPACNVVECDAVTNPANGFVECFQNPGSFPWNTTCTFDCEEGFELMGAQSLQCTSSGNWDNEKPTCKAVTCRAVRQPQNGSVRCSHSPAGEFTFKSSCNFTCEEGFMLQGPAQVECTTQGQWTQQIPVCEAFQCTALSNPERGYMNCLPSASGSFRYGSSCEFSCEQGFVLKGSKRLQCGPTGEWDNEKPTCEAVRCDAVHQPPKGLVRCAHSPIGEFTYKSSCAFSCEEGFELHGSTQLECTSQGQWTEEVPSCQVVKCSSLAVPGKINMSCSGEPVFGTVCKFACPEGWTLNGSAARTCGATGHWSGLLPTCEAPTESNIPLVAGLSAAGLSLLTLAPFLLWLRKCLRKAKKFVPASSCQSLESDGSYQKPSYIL

As for `O=C(O)C(F)(F)C(F)(F)C(F)(F)C(F)(F)F`, the outcome in experiment [1] is “inactive”; in experiment [2], “inactive”; in [3], “inactive”; in experiment [4], “inactive”; in experiment [5], “inactive”; with CD40, CD40 (gene 958), “inactive”. Also, the result in experiment [6], in experiment [7], in experiment [8], in [9], in [10] and in experiment [11] was inactive. Also, the outcome in [12] and in experiment [13] was inactive.
Turning to `FC(F)(F)C(F)(F)C(F)(F)C(F)(F)CCI`, the outcome in experiment [1] was “inactive”; in experiment [2], “inactive”; in [3], “inactive”; in experiment [4] it was “inactive”; with CD40, CD40 (gene 958) it was “inactive”; in experiment [6], “inactive”. For the same compound, the outcome in [7], in experiment [8], in [9], in [10], in [12] and in experiment [13] was inactive.
Consider `OCCCC(F)(F)C(F)(F)C(F)(F)F`, for which the outcome in experiment [1] is “inactive”; in [2], “inactive”; in experiment [3], “inactive”; in experiment [4], “inactive”; in the experiment with CD40, CD40 (gene 958), “inactive”; in experiment [6], “inactive”. Further, the result in [7], in experiment [8], in [9], in experiment [10], in experiment [11] and in [12] was inactive. Also, the outcome in experiment [13] was inactive.
Regarding `CCCCCCCCC(F)(F)C(F)(F)C(F)(F)C(F)(F)C(F)(F)C(F)(F)F`, the outcome in experiment [1] is “inactive”; in [2] it was “inactive”; in experiment [3], “inactive”; in experiment [4], “inactive”; in experiment [5], “inactive”; with CD40, CD40 (gene 958) it was “inactive”. The outcome in experiment [6], in [7], in experiment [8], in experiment [9], in experiment [10] and in [12] was inactive. In experiment [13], the outcome was inactive.
In the case of `CC(C)(C)C(=O)CC(=O)C(F)(F)C(F)(F)C(F)(F)F`, the outcome in experiment [1] was “inactive”; in [2], “inactive”; in experiment [3] it was “inactive”; in [5] it was “inactive”; in the experiment with CD40, CD40 (gene 958), “inactive”; in [6] it was “inactive”. The result in experiment [7], in [8], in experiment [9], in [10], in experiment [11] and in experiment [12] was inactive. The result in experiment [13] was inactive.
As to `O=C(O)C(F)(F)C(F)(F)C(F)(F)C(F)(F)C(F)(F)C(F)(F)C(F)(F)C(F)(F)Cl`, the half-maximal activity concentration (AC50) in experiment [1] was 42.9 µM (active) and 40.4 µM (active); in experiment [3], 44.4 µM (active) and 47 µM (active); in experiment [5] it was 14.1 µM (active) and 8.21 µM (active); with CD40, CD40 (gene 958), 44.5 µM (active) and 46.5 µM (active); in [6], 6.54 µM (active); in experiment [9] it was 56.6 µM (active) and 47.9 µM (active). The half-maximal activity concentration (AC50) is 44.4 µM (active) in [12]; 30 µM (active) and 27.2 µM (active) in [13]. Besides, the outcome in [2], in [6], in [7], in experiment [8], in [10] and in [12] was inactive.
As for `O=C(O)C(F)(F)C(F)(F)C(F)(F)C(F)(F)C(F)(F)C(F)(F)C(F)(F)C(F)(F)C(F)(F)C(F)F`, the concentration at half-maximal activity (AC50) in experiment [1] is 14.2 µM (active) and 10.6 µM (active); in experiment [3] it was 23.4 µM (active) and 42 µM (active); in experiment [5], 14.5 µM (active); in experiment [9], 55.7 µM (active) and 50.4 µM (active); in experiment [11], 47.3 µM (active) and 45 µM (active); in [12], 49 µM (active) and 22.5 µM (active). In addition, the AC50 in experiment [13] is 55 µM (active) and 12.4 µM (active). In addition, the outcome in experiment [2] is “inactive”; in [5] it was “inactive”; in the experiment with CD40, CD40 (gene 958) it was “inactive”; in experiment [6], “inactive”; in experiment [7] it was “inactive”; in [8] it was “inactive”. The outcome in experiment [10] was inactive.
